Results published in PubChem BioAssay (NCATS).
Results filed as inconclusive are left out. The source made the active and inactive calls. The call rests on the fitted dose curve; in most records, active means well fitted inhibition curve with a large enough effect; inconclusive means small, poorly fitted or top-dose-only effect; inactive means flat fitted curve, though single readings scatter.

tested on: Zika virus NS2B-NS3 protease; assay: Primary screen GU AMC qHTS for Zika virus inhibitors (AID 1347154); conditions: Zika NS2B-NS3 unlinked protease, AMC fluorogenic substrate; series mostly up to 54.1 µM;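 further: 0% = no-inhibitor control and -100% = no-enzyme control; nearly all actives have a fitted effect of over 70% in size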
Procedure, shortened: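 Fluorogenic AMC-substrate cleavage by noncovalent NS2B-NS3 protease complex (25 nM, pH 8.0 Tris buffer with Tween 20) followed for 15 minutes at room temperature (~20% conversion). Percent inhibition from ex340/em450 signal change, fitted by 4-parameter Hill equation.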

Activity change, negative = inhibition, inactive:
CCCCCCCCCCCCCCC[C@@H](O)[C@H](CO)NC(C)=O 7.2% [at 6.83 µM]
CCCCC[C@H](O)CC[C@H]1[C@H](O)CC(=O)[C@@H]1CCCCCCC(=O)O 15.4% [at 6.83 µM]
CCCCCCCCCCCCC/C=C/[C@@H](O)[C@H](CO)NC(=O)CCCCCCC 11.7% [at 6.83 µM]
CCCCCCCCCCOCCC(=O)O 12.5% [at 6.83 µM]
CCCCC/C=C\C/C=C\C/C=C\C/C=C\CCCC(=O)O[C@@H](CO)COCCCCCCCCCCCCCCCC 9.81% [at 6.83 µM]
CCCCCCCCCCCCC/C=C/[C@@H](O)[C@H](CO)NCCCCCCCC 15.2% [at 6.83 µM]
CC/C=C\C/C=C\C/C=C\CCCCCCCCCCCC(=O)O -2.15% [at 6.83 µM]
CCCCC/C=C\C/C=C\C/C=C\C=C\[C@@H](O)CCCC(=O)O 0.663% [at 0.59 µM]
CCCCCCCCCCCCC/C=C/[C@@H](O)[C@H](CO)NC(C)=O 16.6% [at 6.83 µM]
CCCCCCCC/C=C\C/C=C\C/C=C\CCCC(=O)NCCO 9.89% [at 6.83 µM]
CCCCCCCC/C=C\C/C=C\C/C=C\CCCC(=O)O -5.55% [at 6.83 µM]
CCCCC/C=C\C/C=C\CCCCCCCC(N)=O 15% [at 6.83 µM]
CCCCC[C@H](O)/C=C/[C@H]1C=CC(=O)[C@@H]1CCCCCCC(=O)O 16.3% [at 6.83 µM]
CCCCC/C=C\C=C\[C@H](O)CCCCCCCC(=O)O 19.3% [at 0.59 µM]

Potency, inactive:
Nc1nc2c(ncn2[C@@H]2O[C@H](COP(=O)(O)OP(=O)(O)OP(=O)(O)O)[C@@H](O)C2O)c(=O)[nH]1 (stereo not given in full)
C=C1/C(=C\C=C2\CCCC3(C)C2CCC3C(C)/C=C/C(O)C2CC2)CC(O)CC1O (stereo not given)
COC(=O)/C=C/c1cc(O)ccc1O
CC(C)c1cnc(NC(=O)Cc2ccccc2)s1
CC1=C(/C=C/C(C)=C/C=C/C(C)=C\CO)C(C)(C)CCC1
CCC(=O)NC1Cc2ccccc2C(c2ccccc2)C1 (stereo not given)
CS(=O)(=O)Nc1c(O)ccc2c1CCCC2C1=NCCN1 (stereo not given)
COc1ccc2[nH]cc(CCNC(=O)C3CC3)c2c1
Nc1ncc2[nH]cnc2n1
Nc1ncnc2c1ncn2[C@@H]1O[C@H](COP(=O)(O)OP(=O)(O)OC[C@H]2OC(O)[C@H](O)[C@@H]2O)[C@@H](O)[C@H]1O (stereo not given in full)
COc1ccc(/C=C/C(=O)CC(=O)/C=C/c2cccc(O)c2OC)cc1O
CNC(=O)[C@H]1O[C@@H](n2cnc3c(N)ncnc32)[C@H](O)[C@@H]1O
CC(=O)N[C@@H](CSC/C=C(\C)CCC=C(C)C)C(=O)O
CC(C)[C@H](O)CC[C@@H](C)C1CC[C@H]2C3CC=C4C[C@@H](O)CC[C@]4(C)C3CC[C@]12C (stereo not given in full)
N[C@@]1(C(=O)O)CO[C@H]2[C@H](C(=O)O)[C@H]21
N[C@@H](Cn1c2c(c(=O)[nH]c1=O)CCC2)C(=O)O
C[C@H](CCC(=O)O)C1CC[C@H]2C3CC[C@@H]4C[C@H](O)CC[C@]4(C)C3C[C@H](O)[C@]12C (stereo not given in full)
C[C@@H](Cc1ccccc1)Nc1ncnc2c1ncn2[C@@H]1O[C@H](CO)[C@@H](O)[C@H]1O
NS(=O)(=O)c1nn2cc(-c3ccccc3)nc2s1
OC[C@H]1O[C@@H](n2cnc3c(NC4CCCC4)nc(Cl)nc32)[C@H](O)[C@@H]1O
O=c1ncccn1[C@@H]1O[C@H](CO)C(O)[C@@H]1O (stereo not given in full)
Nc1ccnc2c1ncn2[C@@H]1O[C@H](CO)[C@@H](O)[C@H]1O
NCC(O)COc1cccc2ccccc12 (stereo not given)
CC(C)C(NS(=O)(=O)c1ccc(-c2ccc(Br)cc2)cc1)C(=O)O (stereo not given)
CC(C)C(N)C(=O)O (stereo not given)
N[C@@H](C(=O)O)[C@@H](CC(=O)O)c1ccc(Cl)cc1
